{"source": "the supplement of paper PMC6555819", "data": [{"system": "VDR:RXRa (NR concentration 270 nM, RXRa partner concentration 90 nM)", "experiment": "PBM binding z-score (relative to random genomic background probes); higher = stronger binding; sequences stand for … in GC…GCGATTGACAGCGTAGAATGAAGG", "protocol": "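Protein-binding microarray (Agilent 4x180K custom design, double-stranded 60-nt probes: 5' GC cap, 34-nt variable region, 24-nt constant primer region; full probe sequence given). Purified or IVT nuclear receptor:RXRα heterodimers (3:1 NR:RXRα, mostly 270:90 nM) or homodimers were incubated for 1 h in PBS with 2% milk and no ligand, then detected with Alexa488 antibodies. Fluorescence from o1-orientation probes (~5 replicates averaged) was converted to z-scores against 500 random hg19 background probes. Variable regions are seed direct-repeat (DR0–DR5) sites, all their single-nucleotide variants and half-site ablations.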", "values": [{"sequence": "CTCGAAAGGTCGGGCTCAGGTGAGTATACCAAAC", "PBM binding z-score": 1.5}, {"sequence": "GGGACGAGGGCAAAGTTGATAGCATCTGTCGACG", "PBM binding z-score": 1.47}, {"sequence": "CCGACTTGGGCATAAGGTTACCATAAGCCAGCCC", "PBM binding z-score": -0.311}, {"sequence": "ACAGATAGGTGAGTGAAGGTAACTCAGCTGGACG", "PBM binding z-score": -0.335}, {"sequence": "ACAGACAGGTGCGTGAAGGTAACTCAGCTGGACG", "PBM binding z-score": -0.488}, {"sequence": "GCTTGTAGATCAAGGTTAAGAAAGACTAAGCTAA", "PBM binding z-score": 0.156}, {"sequence": "CCTACTGGGCCAAAAAGGTCATCGATGCCGATAA", "PBM binding z-score": 4.79}, {"sequence": "CGAACTAGGTCAAGGACAGTGATTCTCCGCACGC", "PBM binding z-score": 1.48}, {"sequence": "CCTTACGGGTCAATGTTATAGCACGGGTGGTACG", "PBM binding z-score": 2.57}, {"sequence": "TCTAGTTGGTCAAAGGTCACATACTCGAAATGCG", "PBM binding z-score": 5.02}, {"sequence": "GCTTACGGGTCGAAGGTTATAGCATGAATAGAAT", "PBM binding z-score": 2.02}, {"sequence": "TCGAGTAGTTTAGGGGCATTCAGAATGGCGTCGA", "PBM binding z-score": 0.605}, {"sequence": "TCTAGTTGGTCACGGATGTCACACACGACGGGTA", "PBM binding z-score": 1.18}, {"sequence": "ATCTCTAGGTAAGACTCACTTCAGTGAAGAACGC", "PBM binding z-score": 0.175}, {"sequence": "TCTATTAGTTGATTAGGACAACCGAAACAGCGGA", "PBM binding z-score": 1.12}, {"sequence": "GCTATTAGTTGAAAGGGCAACTGAATGATTCTCG", "PBM binding z-score": 0.488}, {"sequence": "TCTAATTGGTCACGGAGGTCACACACGACGGGTA", "PBM binding z-score": 6.1}, {"sequence": "TCGAGTAGGTTAGTCGGGGCATTGAGCCAACATA", "PBM binding z-score": 1.89}, {"sequence": "CAAACTAGGTCAATAGGTCAAAGTCCGCTTCCCG", "PBM binding z-score": 4.64}, {"sequence": "CCAGACAGGTGAGAAGTTAACTCAGCCTCGATTA", "PBM binding z-score": -0.0797}, {"sequence": "GGAACGAGGGCGAGTTGATAGCAGAGTTTGATGG", "PBM binding z-score": -0.000397}, {"sequence": "CCTACTGGGCCAAAAAGGTCAATGATGCCGATAA", "PBM binding z-score": 4.18}, {"sequence": "CATACAGGGTCAGCTAGACCAGAGTAGGGACGGC", "PBM binding z-score": 2.52}, {"sequence": "ATCGAAAGGTCGACGAGGTAAGTATACACCGTTT", "PBM binding z-score": 4.59}, {"sequence": "CGTAGTTGGTCAGGAGGTCACACACCGGATATGA", "PBM binding z-score": 3.86}, {"sequence": "ACTAGCAGACCAAGTTTGGGTCACTCAAACAAAG", "PBM binding z-score": 0.245}, {"sequence": "TCATATAGGTAAACAGGTGAAAGACCGTAAGTTA", "PBM binding z-score": 1.05}, {"sequence": "TGAATGAGGTTATAAGATCTGGGAACGTTGCAAA", "PBM binding z-score": 0.768}, {"sequence": "GCTGCTAGGTCAGGTTGGTCAGCAAACGGGTACG", "PBM binding z-score": 0.616}, {"sequence": "CCCACTGGGCCAAAGGTCATTGATTCCAATGCTC", "PBM binding z-score": 4.73}, {"sequence": "CCTAGTTGGTCAGCAGGTCACACACCGGATATGA", "PBM binding z-score": 2.32}, {"sequence": "CCTCCTGGGCCATTCAGAGGTCATTGATCATATG", "PBM binding z-score": 3.97}, {"sequence": "ACTAGCTGGCCAAGTTTGGGTCACTCAAACAAAG", "PBM binding z-score": 0.228}, {"sequence": "TCTTGTAGACCAAAGGTTAAGAAAGCCGAAGCCT", "PBM binding z-score": 0.807}, {"sequence": "CGAACGTGGGCATGAGTTGATAGCAAATGCCGAT", "PBM binding z-score": -0.7}, {"sequence": "TCATATAGGTAAATGTTAGGTGAAAGTCCGATCT", "PBM binding z-score": 1.23}, {"sequence": "GGAACGAGGGCATTCAAGTTGATAGCATGGCGAT", "PBM binding z-score": 3.02}, {"sequence": "TTTAGTTGGTCACGGAGGTCACACACGACGGGTA", "PBM binding z-score": 6.05}, {"sequence": "GGGACGAGGGCATTCGAGTTGATAGCATGGCGAT", "PBM binding z-score": 3.62}, {"sequence": "ATATATAGGTTAAGGGTCATTCAGGTTGGTTCGC", "PBM binding z-score": 6.11}]}]}
